Screening data as filed in PubChem.
Only some compounds are listed: those with a hit (about 3.7% of all), similar ones and a draw of the others.
HepG2 viability – kills HepG2 cells in TGF-b inhibitor counter-screen; HepG2 CAGA-GFP viability, ATP luminescence, 18 h; Potency, µM (series often up to 46.1 µM), for the others: at the highest dose activity change, negative = cytotoxicity, actives largely listed as cytotoxic; 0.76% of 410,000 active; AID 588856
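CellTiter-Glo luminescence gave cytotoxicity after 18 hours at 37 degrees C. The cells were HepG2 CAGA-GFP in 1% FBS DMEM, stimulated with 500 pg/mL TGF-beta after compound addition. %Activity was normalised to no-cell wells (complete cell-killing) and DMSO (no toxicity), and curves were fitted and classified.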
GLP-1R agonist – activates the human GLP-1 receptor; P43220; HEK293 GLP-1R CRE-luciferase, luminescence, 4-6 h; cells express a hypersensitive GLP-1R form; Potency, µM (highest dose often 45.6 µM), without a hit: top-dose activation, usual class: activators; 0.007% of 380,000 active; further: % of control where 0% means no effect
Target sequence (P43220 whole entry, looked up): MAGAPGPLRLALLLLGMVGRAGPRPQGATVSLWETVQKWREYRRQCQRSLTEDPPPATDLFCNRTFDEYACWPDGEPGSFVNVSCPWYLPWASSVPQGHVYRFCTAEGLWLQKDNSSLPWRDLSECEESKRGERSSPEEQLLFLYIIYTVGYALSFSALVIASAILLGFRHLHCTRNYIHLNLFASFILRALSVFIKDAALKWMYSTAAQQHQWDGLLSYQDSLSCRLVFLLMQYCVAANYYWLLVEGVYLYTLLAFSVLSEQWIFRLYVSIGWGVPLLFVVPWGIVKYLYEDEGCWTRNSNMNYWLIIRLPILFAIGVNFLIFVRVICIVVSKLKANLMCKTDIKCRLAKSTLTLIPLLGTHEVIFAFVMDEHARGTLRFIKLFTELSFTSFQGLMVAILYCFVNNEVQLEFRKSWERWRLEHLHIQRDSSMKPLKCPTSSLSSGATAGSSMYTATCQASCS
ATXN2 expr inh – inhibitors of ATXN2 expression. HEK-293 ATXN2-luciferase reporter, luminescence, 24 h. Potency, µM (titrated, usually from 57 µM), inactives show at the top dose activity change, negative = inhibition, actives largely listed as inhibitors. 0.72% of 360,000 active. AID 1745845; further: on the % scale 0 is the no-effect control and ±100 the full control effect; nearly all actives have a fitted effect of over 55% in size
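ATXN2-luciferase reporter cells (luciferase flanked by upstream and downstream ATXN2 gene portions) were treated 24 h at 37 °C with compounds at up to 57 uM. SteadyGlo luminescence gave expression; GF-AFC fluorescence gave viability.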
TGFb inhibitor – inhibitors of TGF-b signaling; HepG2 CAGA-GFP TGF-b/SMAD3 reporter, GFP fluorescence, 18 h; TGF-beta stimulated, 500 pg/mL final; Potency, µM (highest dose often 46.1 µM), for the others: top-dose activity, negative = inhibition, actives largely listed as inhibitors; 1.2% of 410,000 active; AID 588855; further: on the % scale 0 is the no-effect control and ±100 the full control effect; nearly all actives have a fitted effect of over 65% in size
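Per well, imaged GFP fluorescence of HEPG2 CAGA-GFP cells gives the signal; cells get compound, then TGF-beta (500 pg/mL final), 18 h at 37 degrees C; %Activity versus -TGF-beta and +DMSO controls.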
ATXN viability – cell viability loss in ATXN counter-screen; S2 cells (HEK-293 line with an ATXN2-luciferase reporter) viability, CellTiter-Fluor protease fluorescence, 24 h; Potency, µM (highest dose often 56.7 µM), most hits filed as cytotoxic; 0.49% of 400,000 active; further: nearly all actives have a fitted effect of over 40% in size
GLP1R inv ag – acts as inverse agonist at human GLP-1 receptor | P43220 | HEK293 GLP-1R CRE-luciferase, luminescence, 24 h; GLP-1R form is constitutively active | Potency, µM (series often up to 38.3 µM), without a hit: at the top dose activity change, negative = inhibition, hits mostly inhibitors | 1.6% of 410,000 active; further: on the % scale 0 is the no-effect control and ±100 the full control effect; nearly all actives have a fitted effect of over 55% in size
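Cells are plated, allowed 12 hours at 37 deg C, then treated with compounds for 24 hr before luciferase detection reagent is added and luminescence is read after 12 min at room temperature. The HEK293 line carries constitutively active GLP-1R with a cAMP-responsive reporter.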
An asterisk follows results filed as active. The call rests on the fitted dose curve; in most records, active means well fitted curve in the direction sought with a large enough effect; inconclusive means small, poorly fitted or top-dose-only effect, or another doubt; inactive means no such curve, though single readings can be large; an effect the other way counts as inactive or inconclusive. Potency means the concentration at half of the fitted maximal effect.

For OC(c1cc(F)cc(Cl)c1)c1ncc(-c2cccc(C(F)(F)F)c2)[nH]1 (stereo not given) the results were HepG2 viability -67%, GLP-1R agonist -3%, ATXN2 expr inh inconclusive, TGFb inhibitor 11µM*, ATXN viability inactive and GLP1R inv ag inconclusive.
`COc1ccc(NC(=O)c2ccc3oc(=O)c(S(=O)(=O)c4ccc(C)cc4)cc3c2)cc1OC` gave HepG2 viability -46%, ATXN2 expr inh 2%, TGFb inhibitor -25%, ATXN viability inactive and GLP1R inv ag 3%.
`Cn1ccsc1=NC(=O)c1ccc([N+](=O)[O-])o1` gave HepG2 viability -75%, GLP-1R agonist 0%, ATXN2 expr inh -5%, TGFb inhibitor 28µM*, ATXN viability inactive and GLP1R inv ag 12%.
Screening CC1=CC(C)(C)N2C(=O)C3(NCCc4c3[nH]c3ccccc43)c3cc(C)cc1c32 (stereo not given) returned HepG2 viability -2%, GLP-1R agonist -1%, ATXN2 expr inh -20%, TGFb inhibitor inconclusive, ATXN viability 22µM* and GLP1R inv ag -37%.
`COc1ccc(Br)cc1/C=C/C(=O)Nc1ccc(C)cc1` gave HepG2 viability -17%, GLP-1R agonist 6%, ATXN2 expr inh 1%, TGFb inhibitor inconclusive, ATXN viability inactive and GLP1R inv ag 4.5µM*.
Screening CC(C)Oc1ccc(F)cc1-c1cc(C(=O)NCc2cc(C(F)(F)F)cc(C(F)(F)F)c2)[nH]n1 returned HepG2 viability -34%, GLP-1R agonist -7%, ATXN2 expr inh 0%, TGFb inhibitor 11µM*, ATXN viability inconclusive and GLP1R inv ag inconclusive.
`COc1ccc(Nc2c(-c3cccc(OC)c3)nc3nc(C)cc(C)n23)cc1` gave GLP-1R agonist -2%, ATXN2 expr inh 13%, ATXN viability inactive and GLP1R inv ag -10%.
COc1ccc(Cl)c(Cn2cnc3c(cnn3C(C)(C)C)c2=O)c1 was read as HepG2 viability -16% and TGFb inhibitor -23%.
O=C(CCCSc1nc(-c2ccco2)cc(C(F)(F)F)n1)Nc1ccc2c(c1)OCO2 was read as HepG2 viability 6%, GLP-1R agonist 4%, ATXN2 expr inh 9%, TGFb inhibitor 0%, ATXN viability inconclusive and GLP1R inv ag 10µM*.
`CCC(COC)NC(=O)c1cnn(-c2ncc3c(n2)-c2ccccc2CC3)c1C` (stereo not given) gave ATXN viability inactive.
For CCOc1ccccc1NS(=O)(=O)c1ccc(-c2cnc(C3CC3)o2)cc1 the results were HepG2 viability -31%, GLP-1R agonist inconclusive, TGFb inhibitor 4.5µM*, ATXN viability inactive and GLP1R inv ag -68%.
For Cc1ccc(C(=O)NC2CCCCCCC2)c(Cl)c1 the results were HepG2 viability -47%, GLP-1R agonist 0%, TGFb inhibitor 3%, ATXN viability inconclusive and GLP1R inv ag 4µM*.
For COc1cccc(-c2ccc(O)c(CNC(c3ccccc3)c3ccc(Cl)cc3)c2)n1 (stereo not given) the results were ATXN viability inactive.
`NC(=S)N/N=C/c1ccccc1OC(=O)/C=C/c1ccccc1` gave HepG2 viability 4µM*, GLP-1R agonist 14%, ATXN2 expr inh 1.8µM*, TGFb inhibitor 7.1µM*, ATXN viability inconclusive and GLP1R inv ag 2.5µM*.
OC1CCN(Cc2ccc3c(c2)CN(C/C=C/c2ccco2)CCO3)CC1 was read as ATXN viability inactive.
Screening Cc1cc(C)nc(N/N=C/c2ccccc2OCc2cccc(Br)c2)n1 returned HepG2 viability -26%, GLP-1R agonist 7%, ATXN2 expr inh -8%, TGFb inhibitor inconclusive, ATXN viability inactive and GLP1R inv ag 3.5µM*.
COc1cc(CN2CCOc3ccc(C(O)c4cccnc4)cc3C2)cc(OC)c1 (stereo not given) was read as ATXN viability inactive.
For O=C(NCc1ccco1)c1cc(S(=O)(=O)N2CCCc3ccccc32)ccc1Cl the results were HepG2 viability -22%, GLP-1R agonist 2%, ATXN2 expr inh -27%, TGFb inhibitor -25%, ATXN viability inactive and GLP1R inv ag 4.5µM*.
For COc1ccc(OCCSc2nnc(CCNC(=O)c3ccc(Cl)c(Cl)c3)n2C)cc1 the results were HepG2 viability -19%, GLP-1R agonist 12%, ATXN2 expr inh -20%, TGFb inhibitor -19%, ATXN viability inactive and GLP1R inv ag 10µM*.
Screening N#Cc1nc(-c2ccc(COc3ccc(Cl)cc3)o2)oc1N1CCC(C(N)=O)CC1 returned HepG2 viability -19%, ATXN2 expr inh 20µM*, TGFb inhibitor inconclusive, ATXN viability inconclusive and GLP1R inv ag -13%.
COc1ccc(-c2cc(C(F)(F)F)nc(S(=O)(=O)CCCC(=O)Nc3ccccc3C(F)(F)F)n2)cc1OC was read as HepG2 viability -3%, TGFb inhibitor 2.8µM* and GLP1R inv ag 8%.
Screening O=C(/C=C/c1ccc([N+](=O)[O-])cc1)c1cccs1 returned HepG2 viability -5%, GLP-1R agonist 0%, ATXN2 expr inh 17%, TGFb inhibitor -2%, ATXN viability inactive and GLP1R inv ag 18%.
For CC(C)(C)c1ccc(C(=O)Nc2ccc(Oc3cccnc3)nc2)cc1 the results were HepG2 viability -36%, GLP-1R agonist 0%, ATXN2 expr inh -35%, TGFb inhibitor -2%, ATXN viability inconclusive and GLP1R inv ag 8.9µM*.
O=[N+]([O-])c1ccc(Nc2ccccc2-c2ccccc2)c2nonc12 was read as ATXN2 expr inh -29%.
`Oc1ccc(/C=N/Nc2ccccc2)cc1` gave HepG2 viability -9%, GLP-1R agonist 4%, ATXN2 expr inh -19%, TGFb inhibitor 0%, ATXN viability inactive and GLP1R inv ag inconclusive.
